# PubChem BioAssay (EPA / NIEHS)
# Results filed as inconclusive are left out. The source made the active and inactive calls. Rule for the calls: active = hit-call score of the fitted dose curve at least 0.9, where 1 is the maximum; inconclusive = response in the unintended direction; inactive = score below 0.9.
# System: rat Adrenergic, Alpha 1B Receptor (Adra1B), gene 24173
# Assay: NVS_GPCR_rAdra1B: NovaScreen (NVS) G Protein-Coupled Receptor Assay for rat Adrenergic, Alpha 1B Receptor (Adra1B) (AID 2283297)
# Protocol: NVS_GPCR_rAdra1B is a biochemical, single-readout assay that uses extracted gene-proteins from Rat liver membranes in a tissue-based cell-free assay. Measurements were taken 1 hour after chemical dosing in a 48-well plate.NVS_GPCR_rAdra1B is one of one assay component(s) measured or calculated from the NVS_GPCR_rAdra1B assay. It is designed to make measurements of radioligand binding, a form of binding reporter, as detected with scintillation counting signals by Filter-based radiodetection technology.Data from the assay component NVS_GPCR_rAdra1B was analyzed into 1 assay endpoint. This assay endpoint, NVS_GPCR_rAdra1B, was analyzed in the positive analysis fitting direction relative to DMSO as the negative control and baseline of activity. Using a type of binding reporter, loss-of-signal activity can be used to understand changes in the binding as they relate to the gene Adra1b. Furthermore, this assay endpoint can be referred to as a primary readout, because the performed assay has only produced 1 assay endpoint. To generalize the intended target to other relatable targets, this assay endpoint is annotated to the gpcr intended target family, where the subfamily is rhodopsin-like receptor.
# Binding assays used specific radioligands (tritiated, iodinated) with non-radioactive competitive displacement ligands in agonist or antagonist protocols (as indicated) and various reference compounds and inhibitors to titrate specific binding to receptors and transporters. Most enzyme assays (CYPs, kinases, phosphatases, proteases, HDACs) used recombinant protein and specific substrates (fluorescence mostly, some colorimetric and radioactive) and inhibitors, followed by a biochemical separation of substrate and product. All assays for the biochemical HTS were initially run in duplicate at a single concentration (10 uM for CYP450 assays and 25 uM for all others). […] Each assay was run with positive and negative controls, and concurrent controls on every plate. The follow-up (secondary) screen tested active chemical-pairs in concentration series, as well as a few additional assays not tested in the primary screen, some selected negative inactives, and several cases re-run in the concentration series for confirmatory purposes.
SMILES,AC50,outcome
CC[C@H]1CC[C@H](NCc2cc3c(cc2OC)[C@H]2C[C@H]2C(=O)N3C)[C@H](c2ccccc2)N1,17.2 µM (active),–
O=c1[nH]c2ccc(S(=O)CCN3CCC(Cc4ccc(F)cc4)CC3)cc2o1 (stereo unspecified),3.46 µM (active),–
COc1cccc(-c2ccc(/C=C\CN3CCCCCC3)cc2Cl)c1,18.7 µM (active),–
CCCN(C1CCN(C(=O)C2CCNCC2)CC1)[C@@H]1CCc2ccc(OC)cc2C1,12.8 µM (active),–
COCCOc1cc2cc(C(=O)NC3CCN(C(C)C)CC3)n(CC(=O)Nc3ccc(Cl)cn3)c2cn1,15.3 µM (active),–
CCCCCCCCCCCCCCCO,–,inactive
CCc1cc(SCc2sc(-c3ccc(C(F)(F)F)cc3)nc2CN2CCN(c3ccc(OC)cc3)CC2)ccc1OCC(=O)O,–,inactive
Cc1[nH]cnc1C[C@H]1CCc2c(C)c3ccccc3n2C1=O,11.9 µM (active),–
Nc1ccc(Nc2ccccc2)cc1,40.6 µM (active),–
Cn1cnc([N+](=O)[O-])c1Sc1ncnc2nc[nH]c12,–,inactive
CNS(=O)(=O)c1cc(C(=O)N2CCC(CCN3C4CCC3CC(n3c(C)nc5ccccc53)C4)(c3cccc(F)c3)CC2)c(Cl)cc1F (stereo unspecified),2.1 µM (active),–
